Measurements as given in PubChem BioAssay AID1159580 (chemical genetic matrix, 2015).
Screen size: about 5,500 compounds; about 2,000 (36%) were called active. Not shown: some 18% with an inconclusive outcome. Rule as the data show it: active = normalized growth mostly below about 0.91 (no sharp cut-off); inconclusive = no clear call, values can overlap the other calls; inactive = mostly above about 0.92. The list shows a part of the results.

Assay: chemical genetic growth profiling, strain panel (AID 1159580);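 also: tested at 20 µM; growth read once vehicle control cultures reached saturation at 30 °C; 1 = growth at the plate median or of vehicle wells; lower values mean less growth of the strain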
Conditions: growth OD
[1] = S. cerevisiae deletion strains, locus YGR078C, strain PAC10, stronger effect = lower value
[2] = S. cerevisiae deletion strains, locus YMR263W, strain SAP30, stronger effect = lower value
[3] = S. cerevisiae deletion strains, locus YNL153C, strain GIM3, stronger effect = lower value
[4] = S. cerevisiae deletion strains, locus YNL322C, strain KRE1, stronger effect = lower value
[5] = S. cerevisiae deletion strains, locus YPL055C, strain LGE1, stronger effect = lower value
[6] = S. cerevisiae deletion strains, locus YPL241C, strain CIN2, stronger effect = lower value

Measured: normalized growth

CC1=C(C(=O)O)N2C(=O)[C@@H](NC(=O)C(N)C3=CCC=CC3)[C@H]2SC1 (stereo partly drawn)
inactive: S. cerevisiae deletion strains, locus YAL040C, strain CLN3, stronger effect = lower value 1.02 | S. cerevisiae deletion strains, locus YDR363W, strain ESC2, stronger effect = lower value 1.03 | S. cerevisiae deletion strains, locus YER002W, strain NOP16, stronger effect = lower value 1.02 | [1] 1.01 | [2] 1.03 | [3] 1.01 | S. cerevisiae deletion strains, locus YNL175C, strain NOP13, stronger effect = lower value 1.02 | S. cerevisiae deletion strains, locus YNL197C, strain WHI3, stronger effect = lower value 1.03 | S. cerevisiae deletion strains, locus YNL224C, strain SQS1, stronger effect = lower value 1.01 | [4] 1.03 | S. cerevisiae deletion strains, locus YOR083W, strain WHI5 (second series), stronger effect = lower value 1.04 | [5] 1.02 | [6] 1.01

CN=C1CN(O)C(c2ccccc2)=c2cc(Cl)ccc2=N1
inactive: S. cerevisiae deletion strains, locus YAL013W, strain DEP1, stronger effect = lower value 0.989 | S. cerevisiae deletion strains, locus YBR021W, strain FUR4, stronger effect = lower value 1.06 | S. cerevisiae deletion strains, locus YBR229C, strain ROT2, stronger effect = lower value 0.969 | S. cerevisiae deletion strains, locus YCL029C, strain bik1, stronger effect = lower value 0.981 | S. cerevisiae deletion strains, locus YDL035C, strain GPR1, stronger effect = lower value 1.01 | S. cerevisiae deletion strains, locus YDL074C, strain BRE1, stronger effect = lower value 0.965 | S. cerevisiae deletion strains, locus YDL101C, strain DUN1, stronger effect = lower value 0.974 | S. cerevisiae deletion strains, locus YDL134C, strain PPH21, stronger effect = lower value 0.983 | S. cerevisiae deletion strains, locus YDL185W, strain tfp1, stronger effect = lower value 0.946 | S. cerevisiae deletion strains, locus YDL192W, strain arf1, stronger effect = lower value 0.983 | S. cerevisiae deletion strains, locus YDR101C, strain arx1, stronger effect = lower value 1.01 | S. cerevisiae deletion strains, locus YDR150W, strain NUM1, stronger effect = lower value 0.971 | S. cerevisiae deletion strains, locus YDR162C, strain NBP2, stronger effect = lower value 0.94 | S. cerevisiae deletion strains, locus YDR318W, strain mcm21, stronger effect = lower value 1.01 | S. cerevisiae deletion strains, locus YDR388W, stronger effect = lower value 0.983 | S. cerevisiae deletion strains, locus YDR502C, strain sam2, stronger effect = lower value 0.971 | S. cerevisiae deletion strains, locus YEL061C, strain CIN8, stronger effect = lower value 0.985 | S. cerevisiae deletion strains, locus YER110C, stronger effect = lower value 0.985 | S. cerevisiae deletion strains, locus YER155C, strain BEM2, stronger effect = lower value 0.997 | S. cerevisiae deletion strains, locus YER167W, strain BCK2, stronger effect = lower value 1 | S. cerevisiae deletion strains, locus YGL078C, strain dbp3, stronger effect = lower value 0.975 | S. cerevisiae deletion strains, locus YGL086W, strain mad1, stronger effect = lower value 1 | S. cerevisiae deletion strains, locus YGL248W, strain PDE1, stronger effect = lower value 0.978 | [1] 0.978 | S. cerevisiae deletion strains, locus YGR135W, strain pre9, stronger effect = lower value 0.955 | S. cerevisiae deletion strains, locus YGR229C, strain SMI1, stronger effect = lower value 0.993 | S. cerevisiae deletion strains, locus YGR252W, strain gcn5, stronger effect = lower value 1.06 | S. cerevisiae deletion strains, locus YHR030C, strain SLT2, stronger effect = lower value 1 | S. cerevisiae deletion strains, locus YHR079C, strain IRE1 (second series), stronger effect = lower value 0.991 | S. cerevisiae deletion strains, locus YHR094C, strain hxt1, stronger effect = lower value 0.987 | S. cerevisiae deletion strains, locus YHR129C, strain ARP1, stronger effect = lower value 0.992 | S. cerevisiae deletion strains, locus YHR200W, strain rpn10, stronger effect = lower value 0.983 | S. cerevisiae deletion strains, locus YIL066C, strain RNR3, stronger effect = lower value 0.97 | S. cerevisiae deletion strains, locus YIL073C, strain SPO22, stronger effect = lower value 1.02 | S. cerevisiae deletion strains, locus YIL125W, strain kgd1, stronger effect = lower value 0.978 | S. cerevisiae deletion strains, locus YIR030C, strain dcg1, stronger effect = lower value 0.985 | S. cerevisiae deletion strains, locus YJL095W, strain BCK1, stronger effect = lower value 0.981 | S. cerevisiae deletion strains, locus YJL134W, strain LCB3, stronger effect = lower value 0.997 | S. cerevisiae deletion strains, locus YJL168C, strain set2, stronger effect = lower value 0.984 | S. cerevisiae deletion strains, locus YJL187C, strain SWE1 (second series), stronger effect = lower value 0.959 | S. cerevisiae deletion strains, locus YJR043C, strain POL32, stronger effect = lower value 1.03 | S. cerevisiae deletion strains, locus YJR075W, strain HOC1, stronger effect = lower value 0.988 | S. cerevisiae deletion strains, locus YKL009W, strain mrt4, stronger effect = lower value 0.982 | S. cerevisiae deletion strains, locus YKL068W, stronger effect = lower value 0.988 | S. cerevisiae deletion strains, locus YKL085W, strain MDH1 (second series), stronger effect = lower value 0.978 | S. cerevisiae deletion strains, locus YKL085W, strain MDH1, stronger effect = lower value 0.978 | S. cerevisiae deletion strains, locus YKL190W, strain CNB1, stronger effect = lower value 0.979 | S. cerevisiae deletion strains, locus YKR001C, strain vps1, stronger effect = lower value 0.998 | S. cerevisiae deletion strains, locus YLR039C, strain RIC1, stronger effect = lower value 0.973 | S. cerevisiae deletion strains, locus YLR058C, strain SHM2, stronger effect = lower value 0.983 | S. cerevisiae deletion strains, locus YLR102C, strain apc9, stronger effect = lower value 0.976 | S. cerevisiae deletion strains, locus YLR262C, strain YPT6, stronger effect = lower value 0.969 | S. cerevisiae deletion strains, locus YLR268W, strain sec22, stronger effect = lower value 0.991 | S. cerevisiae deletion strains, locus YLR330W, strain CHS5, stronger effect = lower value 0.998 | S. cerevisiae deletion strains, locus YLR342W, strain FKS1 (second series), stronger effect = lower value 1.06 | S. cerevisiae deletion strains, locus YLR371W, strain rom2, stronger effect = lower value 0.969 | S. cerevisiae deletion strains, locus YLR418C, strain cdc73, stronger effect = lower value 0.951 | S. cerevisiae deletion strains, locus YML016C, strain PPZ1, stronger effect = lower value 0.988 | S. cerevisiae deletion strains, locus YML032C, strain rad52, stronger effect = lower value 0.989 | S. cerevisiae deletion strains, locus YML124C, strain tub3, stronger effect = lower value 0.984 | S. cerevisiae deletion strains, locus YMR078C, strain ctf18, stronger effect = lower value 0.98 | [2] 0.957 | S. cerevisiae deletion strains, locus YMR307W, strain GAS1, stronger effect = lower value 1.06 | S. cerevisiae deletion strains, locus YNL067W, strain RPL9B, stronger effect = lower value 0.974 | S. cerevisiae deletion strains, locus YNL128W, strain TEP1, stronger effect = lower value 0.966 | [3] 0.962 | S. cerevisiae deletion strains, locus YNL233W, strain BNI4, stronger effect = lower value 0.98 | S. cerevisiae deletion strains, locus YNL250W, strain rad50, stronger effect = lower value 0.981 | S. cerevisiae deletion strains, locus YNL271C, strain bni1, stronger effect = lower value 0.985 | S. cerevisiae deletion strains, locus YNL298W, strain CLA4, stronger effect = lower value 0.977 | S. cerevisiae deletion strains, locus YNL307C, strain MCK1, stronger effect = lower value 0.999 | [4] 0.987 | S. cerevisiae deletion strains, locus YNR052C, strain pop2, stronger effect = lower value 0.985 | S. cerevisiae deletion strains, locus YOL006C, strain TOP1, stronger effect = lower value 0.949 | S. cerevisiae deletion strains, locus YOL012C, strain htz1 0.854 | S. cerevisiae deletion strains, locus YOL147C, strain pex11, stronger effect = lower value 0.995 | S. cerevisiae deletion strains, locus YOR061W, strain CKA2, stronger effect = lower value 0.969 | S. cerevisiae deletion strains, locus YOR069W, strain VPS5, stronger effect = lower value 1 | S. cerevisiae deletion strains, locus YOR136W, strain idh2, stronger effect = lower value 0.988 | S. cerevisiae deletion strains, locus YOR144C, strain elg1, stronger effect = lower value 0.984 | S. cerevisiae deletion strains, locus YOR184W, strain ser1, stronger effect = lower value 1.01 | S. cerevisiae deletion strains, locus YOR316C, strain cot1, stronger effect = lower value 0.975 | [5] 0.934 | [6] 0.99 | S. cerevisiae deletion strains, locus YPR119W, strain clb2, stronger effect = lower value 0.989 | S. cerevisiae deletion strains, locus YPR141C, strain kar3, stronger effect = lower value 0.962 | S. cerevisiae deletion strains, locus YPR163C, strain tif3, stronger effect = lower value 0.988 | S. cerevisiae deletion strains, locus YPR167C, strain met16, stronger effect = lower value 0.983 | S. cerevisiae deletion strains, strain wtn01, stronger effect = lower value 0.984 | S. cerevisiae strains, strain wild type, stronger effect = lower value 0.994
